Screening data deposited in PubChem BioAssay by National Center for Advancing Translational Sciences (NCATS).
Shown are actives, neighbours in structure and some others; about 10% of the full set was active somewhere.
G9a inh: G9a (human) methyltransferase inhibition. Q96KQ7. G9a H3K9 monomethylation, AlphaScreen, 2 h. Potency, µM (doses to about 102 µM), without a hit: at the highest dose activity, negative = inhibition, hits mostly inhibitors. 8.8% of 350,000 active; also: % is scaled to controls: 0 for no effect and ±100 for the full control effect; nearly all actives have a fitted effect of over 75% in size
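Step 1: enzyme (final 20 nM) with compound, 15 min RT. Step 2: substrate peptide 500 nM and SAM 20 uM, 2 h RT. Step 3: anti-H3K9me1 antibody and AlphaScreen beads, 10 min, then plate read.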
L3MBTL1 inh: L3MBTL1 (human) inhibition | Q9Y468 | AlphaScreen L3MBTL1–H3K9me1 peptide binding | Potency, µM (doses to about 57.1 µM), for inactives: top-dose activity, negative = inhibition, actives largely listed as inhibitors | 0.66% of 230,000 active; also: % is scaled to controls: 0 for no effect and ±100 for the full control effect; nearly all actives have a fitted effect of over 60% in size
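AlphaScreen assay: L3MBTL1 (50 nM final) was preincubated 30 min at room temperature with biotinylated H3(1-15)K9me1 peptide (75 nM final), then 30 min with library compounds; streptavidin donor and nickel chelate acceptor beads (10 ug/mL final) added, 30 min dark.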
JMJD2A Tudor inh: JMJD2A Tudor domain (human) inhibition. Potency, µM (titrated, usually from 114 µM), for the others: top-dose activity change, negative = inhibition, actives largely listed as inhibitors. AID 504339. O75164. AlphaScreen JMJD2A-Tudor / H3K4me3 peptide binding. 4.4% of 390,000 active; also: % is scaled to controls: 0 for no effect and ±100 for the full control effect; nearly all actives have a fitted effect of over 50% in size
GLS inh: glutaminase GLS (human) inhibition; Potency, µM (highest dose often 45.5 µM), for inactives: at the highest dose activity change, negative = inhibition, actives largely listed as inhibitors; 0.21% of 410,000 active; GLS enzymatic activity, qHTS titration; AID 624170; also: % is scaled to controls: 0 for no effect and ±100 for the full control effect
Target sequence (O94925 whole entry, looked up): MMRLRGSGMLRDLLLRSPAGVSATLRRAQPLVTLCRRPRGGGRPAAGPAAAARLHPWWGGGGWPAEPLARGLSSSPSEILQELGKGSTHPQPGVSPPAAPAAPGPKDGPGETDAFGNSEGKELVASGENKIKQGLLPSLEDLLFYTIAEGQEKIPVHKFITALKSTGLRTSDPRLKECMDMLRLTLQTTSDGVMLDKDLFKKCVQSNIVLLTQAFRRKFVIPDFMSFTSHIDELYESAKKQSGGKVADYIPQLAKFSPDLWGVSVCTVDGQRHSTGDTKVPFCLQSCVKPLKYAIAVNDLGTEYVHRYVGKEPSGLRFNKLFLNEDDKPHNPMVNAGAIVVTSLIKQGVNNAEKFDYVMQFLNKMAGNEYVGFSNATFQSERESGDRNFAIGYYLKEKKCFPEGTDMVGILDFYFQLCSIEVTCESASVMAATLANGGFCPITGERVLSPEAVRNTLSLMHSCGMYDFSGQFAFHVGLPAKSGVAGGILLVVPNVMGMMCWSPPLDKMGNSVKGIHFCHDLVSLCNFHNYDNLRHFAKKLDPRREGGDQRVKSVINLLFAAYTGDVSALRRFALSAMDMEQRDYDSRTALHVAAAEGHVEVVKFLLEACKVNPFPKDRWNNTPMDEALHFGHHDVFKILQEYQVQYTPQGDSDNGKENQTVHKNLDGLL
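Glutamate formation by hKGA was monitored fluorometrically using coupled glutamate oxidase, HRP and Amplex Red. Substrate was added as 1 mM L-glutamine solution; incubation was 30 min at RT after an initial read.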
HP1b chromo inh: HP1-beta chromodomain-methylated histone interaction inhibition | P83916 | AlphaScreen HP1-beta / biotin-H3K9me3 peptide binding | Potency, µM (top dose mostly 114 µM), for inactives: top-dose activity change, negative = inhibition, hits mostly inhibitors | 0.56% of 390,000 active; also: nearly all actives have a fitted effect of over 70% in size
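HP1-beta protein (50 nM final) preincubated 30 min at room temperature with biotinylated H3(1-18)K9me3 peptide (50 nM) in PBS pH 7.4, 0.01% Tween-20, then compound added for 30 min. AlphaScreen streptavidin donor/nickel chelate acceptor beads (10 ug/mL final), 30 min dark, luminescence read.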
BAZ2B inh: blocks human BAZ2B. Q9UIF8. 4.4% of 360,000 active. Potency, µM (doses to about 114 µM), without a hit: at the top dose activity change, negative = inhibition, hits mostly inhibitors. AlphaScreen BAZ2B-H3K14Ac peptide displacement. AID 504333; also: % is scaled to controls: 0 for no effect and ±100 for the full control effect; nearly all actives have a fitted effect of over 60% in size
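Complex of BAZ2B and biotin-H3K14Ac (50 nM apiece) forms over 30 min at RT, then faces library compounds up to 110 uM for another 30 min; AlphaScreen beads added, 20 min dark incubation, luminescence read.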
The depositor's hits bear a star; [ ] = dose if it differs, or a comment. Calls follow the shape of the dose curve; as a rule, active = well fitted curve in the direction sought with a large enough effect; inconclusive = small, poorly fitted or top-dose-only effect, or another doubt; inactive = no such curve, though single readings can be large; an effect the other way counts as inactive or inconclusive. Potency is read from the fitted curve at half-maximal effect.

Screening COc1ccc(NC(=O)CC2C(=O)N(c3ccc(C)cc3)C(=O)N2Cc2cccnc2)cc1 (stereo not given) returned G9a inh -6%[59 µM], JMJD2A Tudor inh 4%, GLS inh -20%, HP1b chromo inh 35% and BAZ2B inh -13%.
For Cc1cccc(Cc2c(C)[nH]c(=O)c(C#N)c2C)c1 the results were G9a inh 9%, L3MBTL1 inh 1%, JMJD2A Tudor inh -4%, GLS inh -1%, HP1b chromo inh 44% and BAZ2B inh 89µM*.
Screening CCc1ccc2oc(C(=O)N(Cc3ccc(N(C)C)cc3)Cc3ccco3)c(C)c2c1 returned G9a inh 10µM*, JMJD2A Tudor inh 18µM*, GLS inh -8%, HP1b chromo inh inconclusive and BAZ2B inh 8.9µM*.
Screening Clc1ccc(Nc2nc(NCc3ccco3)nc3nccnc23)cc1 returned JMJD2A Tudor inh -19% and HP1b chromo inh 21%.
`Cn1c2ccccc2c(=O)c2ccc(C#CC3(O)CCCCC3)cc21` gave G9a inh 79µM*, L3MBTL1 inh 29%, JMJD2A Tudor inh 32%, GLS inh -3%, HP1b chromo inh 147% and BAZ2B inh 17%.
For CCn1c(C(=O)OC)cc2c1ccn2-c1ccc(F)cc1 the results were G9a inh inconclusive, L3MBTL1 inh -1%, JMJD2A Tudor inh 3.2µM*, GLS inh inconclusive, HP1b chromo inh inconclusive and BAZ2B inh 13µM*.
`O=C1c2ccccc2C(=O)N1N=Cc1ccc2c(c1)OCO2` gave GLS inh -1%.
For O=C(N/N=C/c1c[nH]c2ccccc12)c1ccc(O)c(O)c1 the results were G9a inh -21%, JMJD2A Tudor inh -24%, GLS inh 11µM*, HP1b chromo inh 11% and BAZ2B inh -18%.
For O=C1NC(=Nc2ccccc2)S/C1=C\c1ccccc1 the results were G9a inh -2%[0.501 µM], L3MBTL1 inh 5%[2.29 µM], JMJD2A Tudor inh -16%, GLS inh -6%, HP1b chromo inh 48% and BAZ2B inh -32%.
CC(C)N(Cc1ccccc1)C(=S)NC(=O)C1(C)CC1(Cl)Cl (stereo not given) was read as G9a inh 15%, L3MBTL1 inh -15%, JMJD2A Tudor inh -16%, GLS inh -12%, HP1b chromo inh 33% and BAZ2B inh -34%.
Screening Cc1ccc2oc3c(c(=O)c2c1)C(c1ccc(O)cc1)N(c1nc(C)c(C)s1)C3=O (stereo not given) returned G9a inh 12%[59 µM], JMJD2A Tudor inh -6%, GLS inh 0%, HP1b chromo inh 8% and BAZ2B inh 0%.
CS(=O)(=O)c1sc(C#N)c2c1C(=O)CC(c1ccccc1)C2 (stereo not given) was read as G9a inh 25µM*, L3MBTL1 inh -10%, JMJD2A Tudor inh -21%, GLS inh 3%, HP1b chromo inh 10% and BAZ2B inh -38%.
Screening CC(C(=O)Nc1ccc([N+](=O)[O-])cc1Cl)N1CCN(S(=O)(=O)c2cccs2)CC1 (stereo not given) returned G9a inh 10%[12.7 µM], L3MBTL1 inh -13%, JMJD2A Tudor inh inconclusive, GLS inh 4%, HP1b chromo inh -3% and BAZ2B inh -9%.
CC(=O)c1sc(NC(=O)CCCOc2ccc(Cl)cc2)nc1C was read as G9a inh inconclusive, L3MBTL1 inh 6%, JMJD2A Tudor inh -19%, GLS inh 2%, HP1b chromo inh 28% and BAZ2B inh 79µM*.
For Cc1ccc(N2C(=O)CC(NCC3CCCO3)C2=O)cc1 (stereo not given) the results were G9a inh -28%, L3MBTL1 inh 2%, JMJD2A Tudor inh -7%, GLS inh 0%, HP1b chromo inh 52% and BAZ2B inh -15%.
For O=C1CN(C(=O)COc2ccc(Cl)cc2Cl)C(c2ccccc2)c2cc(F)ccc2N1 (stereo not given) the results were G9a inh -17%[59 µM], JMJD2A Tudor inh -22%, GLS inh -10%, HP1b chromo inh 26% and BAZ2B inh -13%.
CCN(CC)c1ccc(NC(=S)NC(=O)C2CCC2)cc1 was read as G9a inh 40µM*, JMJD2A Tudor inh 45µM*, GLS inh 37%, HP1b chromo inh inconclusive and BAZ2B inh 22µM*.
COc1ccc(N2CCN(C(=O)CSc3nc(-c4ccccc4)no3)CC2)cc1 was read as G9a inh -18%[59 µM], JMJD2A Tudor inh -13%, GLS inh -3%, HP1b chromo inh 17% and BAZ2B inh -13%.
Cc1ccc(-c2nc(C)c(CCNS(=O)(=O)c3ccc(F)c(C(F)(F)F)c3)s2)cc1 was read as G9a inh 2%[59 µM], JMJD2A Tudor inh -14%, GLS inh -11%, HP1b chromo inh 25%[57 µM] and BAZ2B inh 1%.
Screening Cc1ccc(S(=O)(=O)c2cn(Cc3ccccc3Cl)c3ccc(F)cc3c2=O)cc1 returned G9a inh 6%[59 µM], JMJD2A Tudor inh 1%, GLS inh -6%, HP1b chromo inh 36% and BAZ2B inh -3%.
Screening COc1cc(C(=O)Nc2ccc(OCC(=O)N3CCOCC3)cc2C)cc(OC)c1OC returned G9a inh 1%, JMJD2A Tudor inh -8%, GLS inh -1%, HP1b chromo inh 25% and BAZ2B inh -17%.
Oc1ccccc1-c1nnc(COc2ccc(Cl)cc2Cl)o1 was read as G9a inh inconclusive, L3MBTL1 inh -3%, JMJD2A Tudor inh 40µM*, GLS inh 25%, HP1b chromo inh 7% and BAZ2B inh 4%.
Cc1cc(=O)c2c(=O)[nH][nH]c2[nH]1 was read as GLS inh 11%.
`COc1ccc(N2CCN(CC(O)COc3ccc(C(C)C)c(C)c3)CC2)cc1` (stereo not given) gave G9a inh 6.3µM*, JMJD2A Tudor inh inconclusive, GLS inh 6%, HP1b chromo inh 5% and BAZ2B inh -38%.
For COc1ccc2oc(=O)c(C(=O)N3CCN(C(=O)c4ccccc4)CC3)cc2c1 the results were G9a inh 0%, JMJD2A Tudor inh -6%, GLS inh -2%, HP1b chromo inh 22% and BAZ2B inh 3%.
Cc1cccc(-c2noc(CNC(=O)c3ccccc3Br)n2)c1 was read as G9a inh 1%[59 µM], JMJD2A Tudor inh -12%, GLS inh -3%, HP1b chromo inh 34% and BAZ2B inh -2%.
